According to PubChem BioAssay:
Activity calls are given as the source filed them.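 How the source made its calls, unless noted: active means z-score of at least 1.8 in each of two replicates, scored against plate mean and spread of sample wells; inactive means the rest.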

Assays:
[1] = tested on: Aerobactin synthetase IucA (Klebsiella pneumoniae); test: inhibition of K. pneumoniae IucA enzyme – biochemical, Tocris library, absorbance (AID 1345561; call rule not given here;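 further: 100% = enzyme without compound and 0% = no enzyme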); conditions: purified IucA enzyme assay, absorbance (OD) read-out; stronger effect = lower value;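 tested at 8 µM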
[2] = viability loss with induced miR-34 in A549 – imaging, A549 dox-inducible miR-34, nuclei and caspase counts, primary screen (AID 1347080;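 active means compounds whose cell count with miR-34 switched on is under 0.7 times the count with it off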); conditions: A549 miR-34 inducible, Hoechst nuclei count, 48 h
[3] = galactose survival enhancers in mitochondrial complex I cybrids – cell-based, galactose medium, ATP luminescence, primary screen (AID 1645843); conditions: complex I mutant cybrid cells, 72 h, stronger effect = higher value;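 further: positive z means more ATP and so rescue of galactose-driven cybrid death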
[4] = stronger effect = lower value, cell number ratio, induced over uninduced
[5] = measured here: relative caspase fold change +Dox/-Dox
[6] = measured here: total cells with miR-34 induction, stronger effect = lower value
[7] = measured here: total cells without miR-34 induction

| SMILES | remaining activity [1] | fold change [2, 4] | fold change [2, 5] | cell count [2, 6] | cell count [2, 7] | z-score [3] |
| --- | --- | --- | --- | --- | --- | --- |
| O=C1c2ccccc2C(Cc2ccnc(F)c2)(Cc2ccnc(F)c2)c2ccccc21 | 102% (inactive) | 0.93 (inactive) | 1.37 | 8150 | 8760 | 0.3 (inactive) |
| CC(C)NCC(O)COc1ccccc1-n1cccc1 (configuration not stated) | 99.6% (inactive) | 0.968 (inactive) | 0.992 | 8690 | 8980 | -0.43 (inactive) |
| c1ccc2cc(C3=NCCN3)ncc2c1 | 113% (inactive) | 0.991 (inactive) | 0.685 | 9570 | 9660 | -0.34 (inactive) |
| CCCCOC(=O)c1cc2c(cn1)[nH]c1ccccc12 | 96.6% (inactive) | 0.861 (inactive) | 0.7 | 7200 | 8360 | 1.05 (inactive) |
| O=C(N/N=C/c1ccccc1O)c1ccccc1O | 106% (inactive) | 0.984 (inactive) | 1.5 | 4010 | 4070 | -0.59 (inactive) |
| NC(N)=Nc1ccc(Cl)cc1 | 81.8% (inactive) | 0.948 (inactive) | 0.891 | 8620 | 9100 | -0.49 (inactive) |
| O=C(Nc1ccccc1)N[C@H]1C[C@H](C(=O)O)Nc2cc(Cl)cc(Cl)c21 | 104% (inactive) | 0.916 (inactive) | 0.915 | 8670 | 9460 | 0.995 (inactive) |
| O=C1C=CC(=O)C2=C1C1c3ccccc3C2c2ccccc21 | 104% (inactive) | 0.889 (inactive) | 1.44 | 6130 | 6900 | -0.705 (inactive) |
| CS/C(N)=C(C#N)/C(C#N)=C(\N)SC | 109% (inactive) | 0.85 (inactive) | 1.19 | 8330 | 9800 | -0.595 (inactive) |
| Oc1ccc(-c2nc3cc(O)cc(Br)c3o2)cc1 | 98.9% (inactive) | 0.904 (inactive) | 1.67 | 8500 | 9400 | 0.775 (inactive) |
| C[C@]12CC[C@@H]3c4ccc(O)cc4C[C@@H](CCCCCCCCCS(=O)CCCC(F)(F)C(F)(F)F)C3[C@@H]1CC[C@@H]2O (some centres not stated) | 117% (inactive) | 0.929 (inactive) | 0.852 | 6320 | 6800 | 0.9 (inactive) |
| CSc1ccc([C@H]2CN3CCC[C@H]3c3ccccc32)cc1 | 123% (inactive) | 0.927 (inactive) | 1.33 | 7680 | 8280 | -0.51 (inactive) |
| Cc1ccc(NC(=O)C(C)C)cc1C1CCN(Cc2ccc(Oc3ccc(F)c(F)c3)cc2)CC1 | 107% (inactive) | 1.03 (inactive) | 0.737 | 1330 | 1290 | -0.705 (inactive) |
| C=C1C(=O)O[C@@H]2/C=C(\C)CC/C=C(\C)CC[C@@H]12 | 118% (inactive) | 1.04 (inactive) | 1.29 | 8100 | 7810 | -0.605 (inactive) |
| CN1CCN(C(=O)c2nc3ccc(Cl)cc3[nH]2)CC1 | 102% (inactive) | 0.91 (inactive) | 1.56 | 8900 | 9780 | 0.84 (inactive) |
| N[C@H]1CCN(O)C1=O | 122% (inactive) | 1.02 (inactive) | 0.709 | 8480 | 8300 | -0.005 (inactive) |
| Nc1c(S(=O)(=O)O)cc(Nc2cccc3ccccc23)c2c1C(=O)c1ccccc1C2=O | 109% (inactive) | 0.981 (inactive) | 1.43 | 9410 | 9590 | 3.16 (active) |
| CN=C1C=C2C(=NC=NC2=Nc2cccc(Br)c2)C=N1 | 82.7% (inactive) | 0.699 (active) | 1.7 | 942 | 1350 | -0.675 (inactive) |
| COc1ccc([C@H]2CNC(=O)C2)cc1OC1CCCC1 | 113% (inactive) | 0.966 (inactive) | 0.702 | 9600 | 9950 | -0.255 (inactive) |
| Clc1ccccc1CNCC1CCC(CNCc2ccccc2Cl)CC1 (configuration not stated) | 103% (inactive) | 0.98 (inactive) | 0.883 | 7550 | 7700 | -0.795 (inactive) |
| CN(C)CCC1(c2ccc(Cl)cc2)Cc2ccccc2C(=O)O1 (configuration not stated) | 122% (inactive) | 0.975 (inactive) | 1.4 | 7700 | 7900 | -0.195 (inactive) |
| CN(C)c1nc(N)c(C(=O)Nc2cccnc2)nc1Cl | 113% (inactive) | 0.904 (inactive) | 1.39 | 5930 | 6560 | 0.61 (inactive) |
| Nc1nc(-c2ccc(Cl)c(Cl)c2)c(-c2ccncc2)s1 | 110% (inactive) | 0.959 (inactive) | 1.23 | 8510 | 8870 | 1.59 (inactive) |
| CS(=O)(=O)c1ccc(Cn2c3c(c4cc(F)cc(F)c42)CCCC3CC(=O)O)cc1 (configuration not stated) | 110% (inactive) | 0.908 (inactive) | 0.675 | 8590 | 9460 | 0.655 (inactive) |
| CS(=O)(=O)Nc1c(O)ccc2c1CCCC2C1=NCCN1 (configuration not stated) | 114% (inactive) | 1 (inactive) | 0.792 | 9080 | 9050 | -0.21 (inactive) |
| N[C@@H](Cn1ccc(=O)n(Cc2ccccc2C(=O)O)c1=O)C(=O)O | 102% (inactive) | 0.972 (inactive) | 1.26 | 8660 | 8900 | 0.025 (inactive) |
| CC[C@]1(O)C[C@H]2CN(CCc3c([nH]c4ccccc34)[C@@](C(=O)OC)(c3cc4c(cc3OC)N(C)[C@H]3[C@@](O)(C(=O)OC)[C@H](OC(C)=O)[C@]5(CC)C=CCN6CC[C@]43[C@@H]65)C2)C1 | 123% (inactive) | 1.06 (inactive) | 0.382 | 1570 | 1480 | -0.65 (inactive) |
